# Pf growth 96h = inhibits malaria parasite growth, 96 h; P. falciparum luciferase reporter growth, 96 h; hit rate 6.9% among 320,000; Potency, µM (series often up to 28.7 µM), for the others: at the top dose activity change, negative = inhibition, hits mostly inhibitors
#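 Readout is luminescence from an integrated firefly luciferase in P. falciparum. Red cells, 2% hematocrit and 0.05% parasitemia final, were cultured with compound through two parasite generations (96 hours) at 37 C, 5% CO2.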
# AMA1 RON2 block = inhibitors of Plasmodium falciparum AMA1-RON2 interaction; Potency, µM (titrated, usually from 58.2 µM), without a hit: top-dose activity change, negative = inhibition, most hits filed as inhibitors; AID 720542; hit rate 0.2% among 360,000; AlphaScreen AMA1-biotinylated RON2 peptide binding;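 further: 0% = vehicle wells and -100% = peptide control; nearly all actives have a fitted effect of over 45% in size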
#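 AMA1 (3D7) with his tag at 25 nM final met compounds first, then biotinylated RON2 peptide at 25 nM; detection used donor plus acceptor beads, 10 µg/mL apiece, read by AlphaScreen after 30 min at room temperature.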
# Pf growth 48h = P. falciparum growth inhibition at 48 hours (one generation) | P. falciparum luciferase growth in erythrocytes, 48 h | Potency, µM (series often up to 28.7 µM), for inactives: at the top dose activity change, negative = inhibition, most hits filed as inhibitors | hit rate 5.9% among 310,000 | AID 504832
#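 Here the parasites carry a stable luciferase gene and grow inside erythrocytes in Albumax-based RPMI medium with compound for one erythrocytic cycle. Activity is scored as loss of luminescent signal.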
# HCV inh = inhibitors of hepatitis C virus infection; hit rate 3.4% among 340,000; Huh7.5.1 HCVcc-Cre infection, luciferase reporter, 44 h; Potency, µM (doses to about 41.8 µM), without a hit: top-dose activity change, negative = inhibition, hits mostly inhibitors
#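 Seed cells (1,000/well) for 4 h; treat with compound and infect with HCVcc-Cre, moi about 0.5. Incubate 44 h, then detect luciferase activity.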
# * marks the source's active call; other numbers are inactive results; ? = inconclusive; · = no result given; [ ] = another dose, or the depositor's remark. Hits are enriched below; roughly 11% of the tested compounds scored in any of these assays. The call rests on the fitted dose curve; in most records, active means well fitted curve in the direction sought with a large enough effect; inconclusive means small, poorly fitted or top-dose-only effect, or another doubt; inactive means no such curve, though single readings can be large; an effect the other way counts as inactive or inconclusive. Unless noted, on the % scale 0 is the no-effect control and ±100 the full control effect; potency means the concentration at half of the fitted maximal effect.
SMILES,Pf growth 96h,AMA1 RON2 block,Pf growth 48h,HCV inh
O=C(Cc1cccc(NC(=O)C2CCCN(C(=O)C3CCC3)C2)c1)Nc1cccc(C(=O)N2CCCC2)c1 (stereo not given),2.3µM*,-15%,?,?
CCOC(=O)c1ccc(NNC(=O)CC)c([N+](=O)[O-])c1,-29%,0%,-22%,-4%
Cc1cccc(NC(=O)COc2coc(CN3CCN(c4ccccc4)CC3)cc2=O)c1C,?,-10%,9.3µM*,?
CC(C)CCn1cnc2c1c(=O)n(C)c(=O)n2C,-9%,24%,-18%,12%
CCCCNC(=O)c1ccc2nc(-c3ccco3)c(-c3ccco3)nc2c1,13%,-29%,-13%,5%
COCCCNC(=S)N1CCCN(c2nc3cc(C)c(C)cc3cc2C#N)CC1,431%,29%,?,22µM*
CCCCC(c1nnnn1CS(=O)(=O)c1ccc(C)cc1)N1CCN(c2ccccc2)CC1 (stereo not given),·,-9%,13µM*,0%
CCCN1CCN(C(c2cc3cc(OCC)ccc3[nH]c2=O)c2nnnn2C2CCCCC2)CC1 (stereo not given),52%,-1%,?,-17%
COc1ccc(-c2nc(NC(=O)C3CCN(c4nc5ccccc5o4)CC3)sc2C)cc1,·,-3%,8.3µM*,?
N#CCc1ccc(NC(=O)c2ccc(S(=O)(=O)N3CCCC3)cc2)cc1,-3%,4%,?,14µM*
CCOc1cc(C(=S)N2CCCC2)ccc1OCC(=O)Nc1c(C)cc(C)cc1C,41%,31%,2.3µM*,?
CCCN(CC1CCCO1)C(=O)c1cc(COc2ccc(F)cc2F)on1 (stereo not given),12µM*,1%,14%,·
Cc1ccc2c(c1)nnn2C1CCN(CC(=O)NCCc2ccccc2)CC1,0%[5.75 µM],-3%,?,-17%
COc1ccc(-c2nc(CS(=O)(=O)CC(=O)Nc3ccc(Cl)cc3)c(C)o2)cc1,-29%,-2%,32%,10µM*
CCc1cccc(NC(=O)CCCn2c(=O)[nH]c3ccsc3c2=O)c1,2.9µM*,-1%,-7%,-1%
CCCNC(=O)Cn1cnc2sc(C(=O)NCCN(CC)CC)c(C)c2c1=O,130%,-5%,24%,-7%
CCOC(=O)c1c(-c2cccs2)csc1NC(=O)CNCCN1CCOCC1,12µM*,·,?,·
CC1(C(=O)Nc2ccc3c(c2)OCCO3)CSCC(=O)N1CC(F)(F)F (stereo not given),·,-1%,·,·
Cc1ccc(Nc2nc(N)nc(CN3CCN(C)CC3)n2)cc1C,?,·,0%,·
O=C(Nc1ccc(Oc2cccc(C(F)(F)F)c2)nc1)c1cccs1,?,5%,1.7µM*,?
COc1ccc2cc3[n+](cc2c1OC)CCc1cc2c(cc1-3)OCO2,0.15µM*,21%,0.23µM*,?
COc1cc(C(=O)Nc2ccc(Nc3ccccc3)cc2)cc(OC)c1OC,13µM*,?,-6%,?
C=CCOC(=O)Nc1c(C(=O)OC)[nH]c2ccccc12,27%,-4%,?,10µM*
Oc1ccc2ccccc2c1C=Nc1ccccc1-c1nc2ccccc2[nH]1,?,14%,·,11µM*
COc1ccc(S(=O)(=O)n2nc(-n3c(C)ccc3C)c3c(F)cccc32)cc1OC,?,-22%,5.9µM*,?
SMILES,Pf growth 96h,AMA1 RON2 block,Pf growth 48h,HCV inh
Cc1ccc(OCCSc2nc3ccccc3n2CC(=O)O)cc1C,12µM*,1%,8%,12%
O=C(CNc1cccc(S(=O)(=O)N2CCCCC2)c1)Nc1cccc(F)c1,2.3µM*,-4%,2.9µM*,-22%
CCC1(c2ccccc2)NC(=O)N(CC(=O)Nc2ccc(OC)nc2)C1=O (stereo not given),1%,-9%,-8%,2%
O=C(Nc1ccc(S(=O)(=O)N2CCCC2)cc1)c1ccc(F)cc1,·,10%,·,-17%
CCN(CC)c1ccc(N=Cc2c(O)n(Cc3ccco3)c(=O)[nH]c2=O)cc1,?,-19%,12µM*,10%
O=C(CSc1c2c(nc3cc(Cl)ccc13)CCCC2)NCc1ccco1,-23%,-4%,-12%,11µM*
CC(C)(C)NC(=O)C(c1ccccn1)N(C(=O)C1CSC(=O)C1)c1ccc(F)cc1 (stereo not given),?,5%,-18%,14%
CN(C)c1ccc(N=Nc2cccc(F)c2)cc1,142%,8.9µM*,189%,0%
CCCN1CCc2c(sc(NC(=O)c3ccc(S(=O)(=O)N(C)c4ccccc4)cc3)c2C(=O)NC)C1,2.6µM*,-10%,3.3µM*,?
Nc1ccc(S(=O)(=O)Nc2nc3ccccc3o2)cc1,7%,-3%,0%,9%
CNc1ncnc(Sc2ccc(Cl)cc2)c1[N+](=O)[O-],-49%,-10%,9.3µM*,?
COc1ccc(CC(N)c2csc(Nc3ccc(C(=O)c4ccccc4)cc3)n2)cc1 (stereo not given),·,14%,·,·
CCOc1ccc(C(=O)CSCC(=O)O)cc1,73%,13%,41%,19%
O=C(O)c1ccc(NC(=S)NC(NC(=O)c2ccco2)C(Cl)(Cl)Cl)cc1 (stereo not given),-20%,-13%,·,-12%
COc1ccc(N2CCN(C(CNC(=O)C(C)C)c3ccc4c(c3)OCO4)CC2)cc1 (stereo not given),0%,-4%,?,9%
CCc1nc2ccccc2n1CCC(C)C,-14%,-12%,-9%,?
CC(=O)Nc1nc(C)c(-c2csc(Nc3cccc([N+](=O)[O-])c3)n2)s1,0.83µM*,6%,·,?
Cn1c(=O)n(CCOc2ccc([N+](=O)[O-])cc2)c2ccccc21,0%,-22%,11%,2%
O=C(CCCCCn1nnc2ccccc2c1=O)Nc1ccccc1Cl,-16%,7%,18%,-8%
Cc1ccc(N2C(=O)NC(NC(=O)C3CC3)(C(F)(F)F)C2=O)cc1 (stereo not given),?,-4%,11%,-2%
O=C1C2CCCN2C(c2ccco2)N1c1ccc(F)cc1 (stereo not given),17%,2%,-8%,28%
COc1ccc(NC(=O)c2ccc(NC(=O)C3CC3)cc2)cc1,-2%,14%,-15%,?
CCc1nc2ccc(C(=O)NCCCn3ccnc3)cn2c1N(C)CCCc1ccccc1,·,6%,·,·
Nc1nonc1-n1nnc(C(=O)N/N=C/c2ccc(F)cc2)c1-c1ccc2c(c1)OCO2,0.066µM*,35%,0.12µM*,5%
C=CCNC1=C(Cl)C(=O)N(Cc2ccccc2)C1=O,3%,8%,1%,0%

# Bioassay records as filed in PubChem.
